The structures appear in SMILES notation. Compounds without any hit were thinned out: in the full panel of roughly 83,000, 20% have a hit.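 Results are percent growth after 48 hours of single-concentration exposure. 100 means growth as in untreated cells, lower positive values show inhibition; negative values down to -100 show cell death.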 A number with no mark means an inactive call. The source made the active and inactive calls. Rule for the calls: active = growth percent below 10; inactive = the rest.

Some test systems named below: T-47D breast; BT-549 breast; MDA-MB-435 melanoma; SW-620 colon; MCF7 breast; HCT-116 colon; HCC-2998 colon; KM12 colon.
Holding throughout (experiment): NCI-60 one-dose screen, 48 h (100 = growth as untreated, 0 = no growth, -100 = all killed)
Holding throughout (conditions): 10 µM unless noted

As for `O=C(CSc1nc(-c2ccccc2)cc(=O)[nH]1)Nc1nc(-c2ccccc2)cs1`, the growth with T-47D breast was 71.8%; in the assay on BT-549 breast it was 88%; with MDA-MB-435 melanoma, 105%; with SW-620 colon it was 107%; in the assay on MCF7 breast, 76.9%; in the assay on HCT-116 colon, 90.3%. The growth with HCC-2998 colon was 111%; with KM12 colon, 95.5%.

Regarding `CCOC(=O)c1[nH]c2c(c1C)-c1[nH]c(=O)c(S(=O)(=O)c3ccccc3)cc1SC2`, the growth in the assay with T-47D breast is 1.66% [100 µM] (active); in the assay with BT-549 breast, 32.7% [100 µM]; in the assay with MDA-MB-435 melanoma, 24.2% [100 µM]; with SW-620 colon, 49.1% [100 µM]; in the assay on MCF7 breast, 28.2% [100 µM]; in the assay on HCT-116 colon, 24.9% [100 µM]. For the same compound, the growth was 75.1% [100 µM] in the assay with HCC-2998 colon and 28.1% [100 µM] with KM12 colon.

Turning to `O=C1/C(=C\c2ccccn2)c2ccccc2N1c1c(Cl)cccc1Cl`, the growth in the assay on T-47D breast is 4.47% (active); in the assay on BT-549 breast, -17.7% (active); in the assay on MDA-MB-435 melanoma it was -5.05% (active); with SW-620 colon, -56.9% (active); in the assay with MCF7 breast, 2.29% (active); with HCT-116 colon, -94.4% (active). For the same compound, the growth in the assay on HCC-2998 colon was -82.1% (active); with KM12 colon, -2.11% (active).

Regarding `CN1CCN(CCCOc2cccc3nc(Nc4ccc(F)c(F)c4)ccc23)CC1`, the growth is 19.4% in the assay on T-47D breast; 52.8% with BT-549 breast; -81.5% (active) in the assay with MDA-MB-435 melanoma; -90.3% (active) with SW-620 colon; -87.6% (active) in the assay with MCF7 breast; -41.2% (active) in the assay on HCT-116 colon. In addition, the growth with HCC-2998 colon was -83.8% (active); with KM12 colon it was -77.3% (active).

On to `CC1(C)CC[C@]2(CO)CC[C@]3(C)[C@H](CC[C@@H]4[C@@]5(C)CCCNC(C)(C)[C@@H]5CC[C@]43C)[C@H]2[C@H]1O`, for which the growth in the assay on T-47D breast was 88.8%; with BT-549 breast, 89.3%; in the assay on MDA-MB-435 melanoma, 82.7%; with SW-620 colon it was 54.2%; with MCF7 breast, 55.2%; in the assay on HCT-116 colon, 50.2%. For the same compound, the growth in the assay with HCC-2998 colon is 38.2%; in the assay with KM12 colon it was 77.9%.

In the case of `CN(C)CCCC1(c2ccc(F)cc2)OCc2cc(-c3cc4ccccc4s3)ccc21` (stereo not given), the growth in the assay on T-47D breast was -2.98% (active); in the assay with BT-549 breast, 80.1%; in the assay with MDA-MB-435 melanoma, -84.4% (active); in the assay with SW-620 colon, -70% (active); in the assay with MCF7 breast, -53.5% (active); with HCT-116 colon it was -80.6% (active). The growth is -78.4% (active) with HCC-2998 colon and -72.1% (active) in the assay on KM12 colon.

For `COc1ccc(/C=C/c2ccc3ccccc3n2)c(OC)c1`, the growth in the assay with T-47D breast is 72.8%; in the assay with BT-549 breast, 67.8%; in the assay on MDA-MB-435 melanoma, -5.31% (active); with SW-620 colon, 38.1%; in the assay with MCF7 breast, 57%; with HCT-116 colon, 62.3%. Also, the growth with HCC-2998 colon is 72.4%; with KM12 colon, 52.5%.

On to `O=C(N/N=C\c1ccccc1S(=O)(=O)O)N/N=C/c1ccccc1S(=O)(=O)O`, for which the growth with T-47D breast was 102%; in the assay with BT-549 breast, 118%; in the assay with MDA-MB-435 melanoma, 105%; in the assay on SW-620 colon, 91.9%; in the assay with MCF7 breast, 93.4%; in the assay on HCT-116 colon, 106%. The figures for the growth in the assay with HCC-2998 colon and in the assay on KM12 colon were 104% and 94.1%, respectively.

For the compound `COc1cc(OC)c2sc(-c3ccc(-n4cncc4-c4cc(OC)c(OC)c(OC)c4)cc3)nc2c1`, the growth with T-47D breast was 32.4%; in the assay on BT-549 breast, 45.1%; in the assay on MDA-MB-435 melanoma, 35.2%; with SW-620 colon, 56.6%; in the assay on MCF7 breast, 49.8%; in the assay with HCT-116 colon, 48.6%. The growth in the assay with HCC-2998 colon was 95.3%; in the assay with KM12 colon, 52.4%.

On to `COc1ccc(N2CCN(C(=O)c3sc4nc(C)c(Br)c(C)c4c3N)CC2)cc1`, for which the growth was 79% with T-47D breast; 88.2% in the assay with BT-549 breast; 98.7% in the assay on MDA-MB-435 melanoma; 104% in the assay on SW-620 colon; 81% in the assay on MCF7 breast; 99% in the assay with HCT-116 colon. Further, the growth is 97.1% in the assay with HCC-2998 colon and 94% with KM12 colon.

Regarding `Cc1ccc2nc(/C(C#N)=C(/CCCO)NC(Cc3ccccc3)C(=O)OCc3ccccc3)[nH]c(=O)c2c1` (stereo not given), the growth with T-47D breast was 93%; with BT-549 breast it was 94.2%; in the assay with MDA-MB-435 melanoma, 89.5%; with SW-620 colon, 110%; in the assay with MCF7 breast it was 99.8%; with HCT-116 colon, 96.9%. Besides, the growth in the assay on HCC-2998 colon is -12.5% (active); in the assay with KM12 colon it was 109%.

In the case of `COC(=O)/C=C1/SC(=Nc2ccc([N+](=O)[O-])cc2)N(CCc2c[nH]c3ccc(O)cc23)C1=O`, the growth was 53.9% in the assay on T-47D breast; 25.7% with BT-549 breast; 43.1% in the assay on MDA-MB-435 melanoma; 85.5% with SW-620 colon; 30.6% with MCF7 breast; 14.6% with HCT-116 colon. For the same compound, the growth was 20.9% in the assay with HCC-2998 colon and 41.7% with KM12 colon.

Regarding `Cn1c2c(c3ccc(Cl)c(Cl)c31)C(C#N)C(C)(C)NC2=O` (stereo not given), the growth in the assay with T-47D breast is 74.2%; with BT-549 breast, 88.1%; in the assay with MDA-MB-435 melanoma it was 80.9%; in the assay with SW-620 colon, 67.5%; in the assay on MCF7 breast it was 95.3%; with HCT-116 colon it was 76.9%. The growth in the assay on HCC-2998 colon is 91.8%; with KM12 colon it was 91.9%.

With `O=C(CCCCCCN1CC(=O)N2[C@H](c3ccc(Cl)cc3)c3[nH]c4ccccc4c3C[C@@H]2C1=O)NO`, the growth was 25.9% in the assay on T-47D breast; 74.7% with BT-549 breast; 43.2% in the assay on MDA-MB-435 melanoma; 35.4% in the assay on SW-620 colon; 48% in the assay with MCF7 breast; 24.7% in the assay on HCT-116 colon. Besides, the growth is 82.3% with HCC-2998 colon and 80.3% in the assay with KM12 colon.

For the compound `CC1(C)OB(O)c2cc(-c3nc4ccc5[nH]ncc5c4c4c3CCCC4)ccc21`, the growth is 34.9% in the assay on T-47D breast; 74.9% in the assay with BT-549 breast; 48.8% in the assay with MDA-MB-435 melanoma; 59.4% with SW-620 colon; 44.1% in the assay on MCF7 breast; 22.7% in the assay on HCT-116 colon. Also, the figures for the growth with HCC-2998 colon and in the assay with KM12 colon were 82.9% and 38.7%, respectively.

These data come from PubChem BioAssay (NCI).
